In PubChem BioAssay (NCI):
About 83,000 compounds went through this panel and 20% of them were active in at least one assay; those are over-represented in the sample as a whole.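 The test compound was applied at a single concentration to cells in 96-well plates for 48 hours, and percent growth was recorded.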 Calls of active or inactive are those of the source. Rule for the calls: active = growth percent below 10; inactive = the rest.

System: MDA-MB-435 melanoma
Experiment: NCI-60 one-dose screen, 48 h (100 = growth as untreated, 0 = no growth, -100 = all killed)
Details: 10 µM unless noted

Compound	growth
Cc1ccc(CCC(=O)Nc2ncc(Cc3cc(Cl)ccc3Cl)s2)o1	-36.8% (active)
c1ccc2c(c1)nc(CN1CCOCC1)n1cc(N3CCCC3)nc21	106% (inactive)
COc1ccc(-c2c(N)n[nH]c2-c2ccc(Cl)cc2O)cc1OC	69.7% (inactive)
COc1cc2nc(Cl)nc(Nc3ccc(S(=O)(=O)Nc4nccs4)cc3)c2cc1OC	106% (inactive)
CS(=O)c1cccc(-c2ccc3nc(N)n(-c4ccc(C(F)(F)F)cc4)c(=O)c3c2)c1 (centres undefined)	105% (inactive)
NCCCNc1nc2ccccc2c2c(=O)c3cccc(Cl)c3sc12	-43.3% (active)
CCCCCCCCCCCCCCCCCC1=NCCN1CCOC1=C(Cl)C(=O)c2ccccc2C1=O	95.5% (inactive)
Cc1ccc(Nc2ccc(Nc3ccc(C)cc3)c3c2C(=O)c2cccc(O)c2C3=O)cc1	104% (inactive)
O=Cc1c[nH]c2ccc(-c3csc4ccccc34)cc12	-17.5% (active)
COc1ccc2[nH]c(O)c(/C=c3/cc4c(c(-c5cc(OC)c(OC)c(OC)c5)n3)=Nc3ccccc3-4)c2c1	29.6% (inactive)
NC(=N\N=C/c1cccc([N+](=O)[O-])c1)/C(N)=N\N=C/c1cccc([N+](=O)[O-])c1	73.2% (inactive)
NS(=O)(=O)c1cnccc1Sc1ccncc1S(N)(=O)=O	106% (inactive)
COc1ccc(CN2C(=O)C(Cl)=C(Nc3cccc(C(F)(F)F)c3)C2=O)cc1	25.5% (inactive)
O=C(/C=C/c1ccco1)c1ccc(Nc2nc(Nc3ccc(F)cc3)nc(Nc3ccc(Cl)cc3)n2)cc1	88.5% (inactive)
